Data as given in PubChem BioAssay.
Activity calls are given as the source filed them.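 How the source made its calls: active means membrane potential signal rise above negative control mean plus 3 SD in both duplicates, also active in the earlier TRPC4 screen; inactive means the rest.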

What follows are compounds tested against Short transient receptor potential channel 6 (Mus musculus) (UniProt Q61143) (assay: activation of mouse TRPC6 channel, confirmation, selectivity assay for TRPC4 activator project, cell-based, HEK293, membrane potential dye, duplicate (AID 434950)). Conditions: HEK293 TRPC6, membrane potential fluorescence, at 10 µM.
Short transient receptor potential channel 6 (Mus musculus), sequence (Q61143 whole entry, looked up): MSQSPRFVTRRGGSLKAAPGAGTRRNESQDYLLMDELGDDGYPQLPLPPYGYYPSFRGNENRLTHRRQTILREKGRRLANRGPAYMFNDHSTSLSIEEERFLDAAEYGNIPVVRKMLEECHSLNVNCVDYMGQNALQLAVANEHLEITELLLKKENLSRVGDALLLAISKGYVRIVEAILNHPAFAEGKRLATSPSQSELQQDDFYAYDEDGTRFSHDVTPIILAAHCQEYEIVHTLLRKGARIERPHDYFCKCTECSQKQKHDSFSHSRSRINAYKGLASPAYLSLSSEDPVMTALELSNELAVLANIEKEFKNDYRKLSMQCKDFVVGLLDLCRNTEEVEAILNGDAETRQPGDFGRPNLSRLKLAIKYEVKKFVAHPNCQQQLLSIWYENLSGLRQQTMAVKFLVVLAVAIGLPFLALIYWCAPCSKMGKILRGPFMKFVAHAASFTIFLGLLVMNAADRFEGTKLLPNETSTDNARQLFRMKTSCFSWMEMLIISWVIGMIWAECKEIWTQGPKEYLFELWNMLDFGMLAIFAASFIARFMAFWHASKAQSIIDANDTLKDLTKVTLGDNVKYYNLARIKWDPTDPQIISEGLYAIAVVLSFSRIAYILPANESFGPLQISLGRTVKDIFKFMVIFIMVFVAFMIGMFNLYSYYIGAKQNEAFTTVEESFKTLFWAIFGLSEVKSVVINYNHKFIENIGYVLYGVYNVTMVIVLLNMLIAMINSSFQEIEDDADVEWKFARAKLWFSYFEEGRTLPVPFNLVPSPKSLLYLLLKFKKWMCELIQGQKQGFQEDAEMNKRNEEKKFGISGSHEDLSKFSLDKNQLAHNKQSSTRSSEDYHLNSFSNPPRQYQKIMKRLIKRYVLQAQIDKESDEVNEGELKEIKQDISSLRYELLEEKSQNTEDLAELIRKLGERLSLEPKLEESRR

| SMILES | outcome |
| --- | --- |
| CN(C)C(CNC(=O)c1oc2ccccc2c1CSc1ncn[nH]1)c1ccco1 (centres undefined) | inactive |
| Cc1nn(-c2ccccc2)c(Cl)c1CN(C(=O)CCl)c1ccc(Cl)cc1 | inactive |
| COc1ccccc1N1CCc2c(C)nc3c(OC)cccc3c21 | inactive |
| Cc1cc(CN2CCCC(C(=O)Nc3ccc(-c4nc5ccccc5[nH]4)cc3)C2)n[nH]1 (centres undefined) | inactive |
| CCCCNCC1C(Oc2ccc(Cl)cc2)C(=O)N1c1ccccc1C (centres undefined) | inactive |
| O=C1COc2ccc(N3C(=O)C=CC3=O)cc2N1 | inactive |
| Cc1nc2scc(-c3ccccc3)c2c(=O)n1N=C1C=CC(=O)C=C1 | inactive |
| CCOC(=O)C1=NN(c2ccccc2C)C2=NC(C)=C(C(=O)OC)C(c3cccc(OC)c3)N12 (centres undefined) | inactive |
| N/C(Cc1cccc2ccccc12)=N\OC(=O)c1cccs1 | inactive |
| CCCSc1nc(N)nc(-c2cccs2)c1C#N | inactive |
| Cc1ccc(NC(=O)c2cc(N3C(=O)C=CC3=O)ccc2N2CCOCC2)cc1 | inactive |
| Cc1ccc(NC(=O)CNc2ccccc2CN(C)C2CCCCC2)cc1 | inactive |
| CC1(C)CC(NC(=O)c2cc(COc3cccc(C(F)(F)F)c3)on2)CCO1 (centres undefined) | inactive |
| COc1ccc(C2=NN(C(=O)c3ccccc3)C(c3ccc(OC)c(OC)c3)C2)c(O)c1 (centres undefined) | inactive |
| CCCn1nc([N+](=O)[O-])c(C(C#N)c2nc3ccccc3o2)c(Cl)c1=O (centres undefined) | inactive |
| COc1ccc(C(CNc2ccc(C(F)(F)F)cn2)N(C)C)cc1OC (centres undefined) | inactive |
| COc1cccc(C2=NN(C(=O)c3ccco3)C(c3ccco3)C2)c1 (centres undefined) | inactive |
| c1ccc(Cn2c(NCc3ccco3)nc3ccccc32)cc1 | inactive |
| CC(=O)c1ccc2c(c1)N(C)c1ccccc1S2 | inactive |
| CCOC(=O)C1CCN(CC(O)COc2ccc(C(C)(C)C)cc2)CC1 (centres undefined) | inactive |

| SMILES | outcome |
| --- | --- |
| CC(C)C1=Nc2cccc3cccc(c23)N1 | inactive |
| Cc1cccc2nc(CSc3ccc(Cl)cc3)cn12 | inactive |
| O=C(NC1CCCCC1)N1CCN(C(c2ccccc2)c2ccccc2)CC1 | inactive |
| COc1cc(CNC2CCCC2)c(Br)cc1OCc1ccccc1 | inactive |
| COc1ccc(Nc2cc(C)nc3ccc(OC)cc23)cc1 | inactive |
| Cc1ccc(NC(=S)N(CCCN(C)C)Cc2cc3cc4c(cc3[nH]c2=O)OCO4)c(C)c1 | inactive |
| COc1ccc(CN2CCN(Cc3ccc(C(F)(F)F)cc3)CC2)c(OC)c1 | inactive |
| Cn1cc(CNCC2CCCO2)c(-c2ccc(Oc3ccccc3)cc2)n1 (centres undefined) | inactive |
| CCCCCCCCCCCCOC(=O)C[N+](C)(C)C | inactive |
| CN(C)CCCN(C(=O)c1ccc(S(=O)(=O)N2CCCC2)cc1)c1nc2c(F)cc(F)cc2s1 | inactive |
| C=C(c1ccc(O)cc1)c1ccc(O)cc1 | inactive |
| C/C(N)=C(/C#N)C(=O)COC(=O)CC12CC3CC(CC(C3)C1)C2 | inactive |
| Cc1cccc2cc(CN(CCCN(C)C)C(=S)NCCc3ccccc3)c(=O)[nH]c12 | inactive |
| Nc1cc(C(F)(F)F)ccc1Nc1ccccc1 | inactive |
| CCC(C)NC(C(=O)Nc1ccc(Cl)c([N+](=O)[O-])c1)c1ccccc1 (centres undefined) | inactive |
| COCCn1c(SCc2cccc([N+](=O)[O-])c2)nc2ccccc2c1=O | inactive |
| O=C(Nc1cccc(Cl)c1)N1CCN2C(=O)c3ccccc3C12c1ccccc1 (centres undefined) | inactive |
| CC(C)n1c(NCc2c[nH]c3ccccc23)nc2ccccc21 | inactive |
| Cc1nn(-c2ccccc2)c2[nH]c(C(F)(F)F)cc(=O)c12 | inactive |
